“And” between values parts separate entries of the source, which are not always exact repeats. Identical values can stand only once. Inconclusive results are not listed. More than one record can exist for a structure, and the calls need not agree. The source made the active and inactive calls. Unless noted, calls come from the whole dose curve; as a rule, active = well fitted curve in the direction sought with a large enough effect in the repeat runs; inconclusive = weak or mixed curves; inactive = no such curve, though single readings can be large; an effect the other way counts as inactive or inconclusive.
What was measured:
[1] = qHTS assay to identify small molecule agonists of the peroxisome proliferator-activated receptor delta (PPARd) signaling pathway - cell viability counter screen (AID 743211); note: nearly all actives have a fitted effect of over 55% in size; note: potency is the fitted concentration of half-maximal effect
Method in brief: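 Following 5 h plating at 37 C and 5% CO2, PPARd UAS-bla HEK293H cells took up test compounds for 17 h. Viability was quantified by luminescence 30 min after CellTiter-Glo addition at room temperature.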

[2] = qHTS assay to identify small molecule antagonists of the peroxisome proliferator-activated receptor delta (PPARd) signaling pathway - cell viability counter screen (AID 743213); note: nearly all actives have a fitted effect of over 50% in size; note: potency is the fitted concentration of half-maximal effect
Method in brief: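 Same-well viability: cells pre-incubated 5 h, dosed with compound plus 300 nM L165041, kept 17 h at 37 C, FRET substrate 2 h RT, then CellTiter-Glo 30 min RT and luminescence.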

[3] = qHTS assay to identify small molecule agonists of the farnesoid-X-receptor (FXR) signaling pathway - cell viability counter screen (AID 743218); note: nearly all actives have a fitted effect of over 45% in size; note: potency is the fitted concentration of half-maximal effect
Method in brief: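 FXR-UAS-bla HEK 293T cells, plated 5 h at 37 C, were exposed to compounds for 16 h at 37 C. CellTiter-Glo was then added to the same wells as the bla readout; luminescence read after 30 min at room temperature.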

[4] = biological target: Vitamin D3 receptor (Homo sapiens) (UniProt P11473); assay: qHTS assay to identify small molecule antagonists of the vitamin D receptor (VDR) signaling pathway (AID 743223; active = well fitted inhibition curve with a large enough effect in the signal ratio in the repeat runs, not every such curve was filed as active; the % refers to the signal ratio; note: potency is the fitted concentration of half-maximal effect)
Vitamin D3 receptor (Homo sapiens), sequence (P11473 whole entry, looked up): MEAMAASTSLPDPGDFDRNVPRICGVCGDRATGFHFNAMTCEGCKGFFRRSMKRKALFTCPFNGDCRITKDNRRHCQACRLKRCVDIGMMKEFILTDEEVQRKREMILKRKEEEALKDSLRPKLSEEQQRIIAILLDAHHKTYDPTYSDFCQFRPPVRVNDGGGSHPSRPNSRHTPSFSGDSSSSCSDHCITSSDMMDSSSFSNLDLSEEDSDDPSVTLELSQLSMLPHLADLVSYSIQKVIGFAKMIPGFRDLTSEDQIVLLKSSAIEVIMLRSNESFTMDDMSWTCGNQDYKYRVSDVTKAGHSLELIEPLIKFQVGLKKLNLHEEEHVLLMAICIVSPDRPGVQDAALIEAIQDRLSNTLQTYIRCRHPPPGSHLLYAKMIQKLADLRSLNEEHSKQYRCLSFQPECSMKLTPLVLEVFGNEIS
Method in brief: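 Beta-lactamase activity in VDR-bla cells is measured by FRET substrate fluorescence (2 h, room temperature) after cells spend 16 h at 37C with test compound and 3 nM final 1alpha,25-dihydroxyvitamin D3.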

[5] = qHTS assay to identify small molecule agonists of the vitamin D receptor (VDR) signaling pathway - cell viability counter screen (AID 743224); note: nearly all actives have a fitted effect of over 50% in size; note: potency is the fitted concentration of half-maximal effect
Method in brief: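 VDR-bla cells were preincubated 4 h at 37C/5% CO2, then exposed to compounds for 16 h. After the 2 h room-temperature bla FRET read, CellTiter-Glo was added to the same wells and luminescence read after 30 min.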

[6] = qHTS assay to identify small molecule antagonists of the vitamin D receptor (VDR) signaling pathway - cell viability counter screen (AID 743225); note: nearly all actives have a fitted effect of over 50% in size; note: potency is the fitted concentration of half-maximal effect
Method in brief: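 In this counter screen, VDR-bla HEK 293T cells receive test compound plus 3 nM final calcitriol for 16 h at 37C. Room-temperature steps of 2 h with the beta-lactamase substrate, then 30 min with CellTiter-Glo, precede the luminescence read.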

[7] = qHTS assay to identify small molecule agonists of the NFkB signaling pathway - cell viability counter screen (AID 1159515; calls by dose curve; note: nearly all actives have a fitted effect of over 55% in size; note: potency is the fitted concentration of half-maximal effect)
Method in brief: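 NFkB-bla ME-180 cells, 2,000/well, were plated overnight at 37 C, 5% CO2, then exposed to compounds in DMSO for 5 hr. After the bla FRET read, CellTiter-Glo was added to the same wells; luminescence was read after 30 min at room temperature.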

[8] = qHTS assay to identify small molecule antagonists of the retinoid-related orphan receptor gamma (ROR-gamma) signaling pathway - cell viability counter screen (AID 1159520); note: nearly all actives have a fitted effect of over 50% in size; note: potency is the fitted concentration of half-maximal effect
Method in brief: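 Tet-on ROR gamma CHO cells (1,000/well) were plated 4 hr, given compounds in DMSO for 2 hr at 37 C, then induced with 1 uM final doxycycline for 16 hr. Viability was read as ATP by CellTiter-Glo luminescence after 30 min.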

[9] = biological target: Nuclear receptor ROR-gamma (Homo sapiens) (UniProt P51449); assay: qHTS assay to identify small molecule antagonists of the retinoid-related orphan receptor gamma (ROR-gamma) signaling pathway (AID 1159521; note: nearly all actives have a fitted effect of over 50% in size; note: potency is the fitted concentration of half-maximal effect)
Method in brief: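 Screening format: cell-based luciferase reporter in CHO cells with doxycycline-inducible RORγ. Compound pre-exposure lasts 2 h, doxycycline is 1 uM final, induction runs 16 h at 37 C, and ONE-Glo luminescence is read.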

[10] = qHTS assay to identify small molecule agonists of the AP-1 signaling pathway - cell viability counter screen (AID 1159525; calls by dose curve; note: nearly all actives have a fitted effect of over 55% in size; note: potency is the fitted concentration of half-maximal effect)
Method in brief: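 ME-180 AP-1-bla, 2500 cells/well, Opti-MEM + 0.5% dialyzed FBS; overnight 37 °C; cpd 15-pt titration, 5 h 37 °C; CellTiter-Glo 30 min RT; luminescence read; normalised to TOAB and DMSO controls.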

[11] = biological target: Bile acid receptor (Homo sapiens) (UniProt Q96RI1); assay: qHTS assay to identify small molecule agonists of the farnesoid-X-receptor (FXR) signaling pathway (AID 743220; active = well fitted activation curve with a large enough effect in the signal ratio in the repeat runs, not every such curve was filed as active; the % refers to the signal ratio; note: potency is the fitted concentration of half-maximal effect)
Bile acid receptor (Homo sapiens), sequence (Q96RI1 whole entry, looked up): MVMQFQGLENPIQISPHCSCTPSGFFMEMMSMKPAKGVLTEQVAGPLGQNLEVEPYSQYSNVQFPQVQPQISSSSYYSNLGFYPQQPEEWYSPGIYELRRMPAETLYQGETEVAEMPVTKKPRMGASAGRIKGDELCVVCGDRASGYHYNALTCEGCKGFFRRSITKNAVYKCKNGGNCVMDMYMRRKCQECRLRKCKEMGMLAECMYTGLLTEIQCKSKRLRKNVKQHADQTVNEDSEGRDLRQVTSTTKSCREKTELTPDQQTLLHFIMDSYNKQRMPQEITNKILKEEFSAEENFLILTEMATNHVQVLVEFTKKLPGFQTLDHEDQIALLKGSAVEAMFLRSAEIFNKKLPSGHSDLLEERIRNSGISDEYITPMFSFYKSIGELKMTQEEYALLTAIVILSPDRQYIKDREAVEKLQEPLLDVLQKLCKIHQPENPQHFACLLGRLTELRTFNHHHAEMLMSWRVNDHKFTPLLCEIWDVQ
Method in brief: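 Beta-lactamase reporter under UAS control in GeneBLAzer FXR HEK 293T cells (5000/well) measured with LiveBLAzer FRET substrate after 2 h at room temperature. Compound exposure lasted 16 h at 37C.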

[12] = qHTS assay to identify small molecule antagonists of the farnesoid-X-receptor (FXR) signaling pathway - cell viability counter screen (AID 743221; active = well fitted cell-killing curve with a large enough effect in the repeat runs, not every such curve was filed as active; note: nearly all actives have a fitted effect of over 50% in size; note: potency is the fitted concentration of half-maximal effect)
Method in brief: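 Compound effects on cell number were measured as CellTiter-Glo luminescence in HEK 293T cells expressing FXR-UAS-bla, after 16 h at 37 C with 50 uM CDCA (final).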

[13] = biological target: Peroxisome proliferator-activated receptor delta (Homo sapiens) (UniProt Q03181); assay: qHTS assay to identify small molecule agonists of the peroxisome proliferator-activated receptor delta (PPARd) signaling pathway (AID 743212; calls by dose curve; note: % is set by controls: 0 for no effect and ±100 for the full control effect)
Peroxisome proliferator-activated receptor delta (Homo sapiens), sequence (Q03181 whole entry, looked up): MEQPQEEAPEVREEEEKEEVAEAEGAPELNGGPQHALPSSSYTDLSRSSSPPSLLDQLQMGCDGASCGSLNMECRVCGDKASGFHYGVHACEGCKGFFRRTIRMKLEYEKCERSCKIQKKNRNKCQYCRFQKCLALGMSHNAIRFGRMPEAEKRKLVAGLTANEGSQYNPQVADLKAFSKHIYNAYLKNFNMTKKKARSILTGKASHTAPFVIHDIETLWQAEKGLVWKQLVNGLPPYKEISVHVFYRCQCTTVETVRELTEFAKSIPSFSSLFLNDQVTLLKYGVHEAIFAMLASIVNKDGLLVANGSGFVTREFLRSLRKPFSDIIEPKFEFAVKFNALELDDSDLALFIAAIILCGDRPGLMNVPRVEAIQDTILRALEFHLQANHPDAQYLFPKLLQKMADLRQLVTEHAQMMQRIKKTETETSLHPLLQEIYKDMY
Method in brief: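 A PPARd-bla HEK293H line with beta-lactamase under an Upstream Activator Sequence is treated with compounds at 37 C. Substrate loading for 2 h at room temperature precedes the fluorescence measurement.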

[14] = biological target: Peroxisome proliferator-activated receptor delta (Homo sapiens) (UniProt Q03181); assay: qHTS assay to identify small molecule antagonists of the peroxisome proliferator-activated receptor delta (PPARd) signaling pathway (AID 743215; active = well fitted inhibition curve with a large enough effect in the signal ratio in the repeat runs, not every such curve was filed as active; the % refers to the signal ratio;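 note: cells stimulated with agonist L165041 at 300 nM final during compound exposure; series mostly up to about 62 µM; % is set by controls: 0 for no effect and ±100 for the full control effect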)
Method in brief: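 PPARd UAS-bla HEK293H cells were pre-incubated 5 h at 37 C, then given test compounds in DMSO plus agonist L165041 (300 nM final). After 17 h at 37 C, beta-lactamase FRET substrate was added; fluorescence read after 2 h at room temperature.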

[15] = biological target: Bile acid receptor (Homo sapiens) (UniProt Q96RI1); assay: qHTS assay to identify small molecule antagonists of the farnesoid-X-receptor (FXR) signaling pathway (AID 743217; active = well fitted inhibition curve with a large enough effect in the signal ratio in the repeat runs, not every such curve was filed as active; the % refers to the signal ratio; note: potency is the fitted concentration of half-maximal effect)
Method in brief: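 FXR-UAS-bla HEK 293T cells pre-incubated 5 h at 37 °C, then exposed to compounds with chenodeoxycholic acid (50 uM final) for 16 h at 37 °C. Beta-lactamase reporter read by LiveBLAzer B/G FRET substrate fluorescence after 2 h at room temperature.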

[16] = biological target: Vitamin D3 receptor (Homo sapiens) (UniProt P11473); assay: qHTS assay to identify small molecule agonists of the vitamin D receptor (VDR) signaling pathway (AID 743222; calls by dose curve; note: % is set by controls: 0 for no effect and ±100 for the full control effect)
Method in brief: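 VDR-bla cells were plated 4 h at 37C/5% CO2, then exposed to compounds in DMSO for 16 h. After LiveBLAzer B/G FRET substrate addition and 2 h at room temperature, beta-lactamase reporter fluorescence was read.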

[17] = biological target: Retinoic acid receptor RXR-alpha (Homo sapiens) (UniProt P19793); assay: qHTS assay to identify small molecule agonists of the RXR signaling pathway (AID 1159527; calls by dose curve; note: nearly all actives have a fitted effect of over 35% in size; note: potency is the fitted concentration of half-maximal effect)
Retinoic acid receptor RXR-alpha (Homo sapiens), sequence (P19793 whole entry, looked up): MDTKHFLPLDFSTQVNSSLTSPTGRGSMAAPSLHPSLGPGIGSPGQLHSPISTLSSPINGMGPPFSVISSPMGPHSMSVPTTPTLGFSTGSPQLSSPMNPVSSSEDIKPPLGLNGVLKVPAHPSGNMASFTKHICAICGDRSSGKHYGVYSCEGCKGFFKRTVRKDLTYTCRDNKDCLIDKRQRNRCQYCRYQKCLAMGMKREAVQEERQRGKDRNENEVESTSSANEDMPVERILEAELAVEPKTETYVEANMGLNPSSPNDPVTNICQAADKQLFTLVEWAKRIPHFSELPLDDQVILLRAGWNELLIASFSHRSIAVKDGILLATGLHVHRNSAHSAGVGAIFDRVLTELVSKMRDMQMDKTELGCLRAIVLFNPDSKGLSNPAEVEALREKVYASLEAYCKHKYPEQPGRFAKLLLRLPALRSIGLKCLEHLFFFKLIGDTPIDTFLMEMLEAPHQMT
Method in brief: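 Fluorescence ratio readout (460 vs 530 nm) from GeneBLAzer RXR-alpha HEK 293T cells after 16 hr compound treatment; cells seeded 5 hr beforehand in low-serum, charcoal-stripped medium.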

[18] = qHTS assay to identify small molecule agonists of the AP-1 signaling pathway (AID 1159526; calls by dose curve; note: % is set by controls: 0 for no effect and ±100 for the full control effect)

Oc1ccc(C2(c3ccc(O)cc3)CC3CC2C2CCCC32)cc1 (stereo unspecified)
active: Potency [1] 14.9 µM | Potency [2] 23.6 µM | Potency [3] 18.7 µM | Potency [4] 47 µM | Potency [5] 23.6 µM | Potency [6] 33.3 µM | Potency [7] 52.8 µM | Potency [8] 52.3 µM | Potency [9] 46.6 µM | Potency [10] 41.9 µM

O=[N+]([O-])c1cc(Cl)c(Cl)c(Cl)c1Cl
inactive: Potency [2] | Potency [11] | Potency [12] | Potency [5] | Potency [6] | Potency [7] | Potency [8] | Potency [9] | Potency [10]

COc1cccc2c1C(=O)c1c(O)c3c(c(O)c1C2=O)C[C@@](O)(C(=O)CO)C[C@@H]3O[C@H]1C[C@H](N)[C@H](O[C@@H]2CCCCO2)[C@H](C)O1
inactive: Potency [1] | Potency [13] | Potency [2] | Potency [3] | Potency [12] | Potency [5] | Potency [6] | Potency [7] | Potency [9]
active: Potency [8] 5.31 µM

CCc1cc(SCc2sc(-c3ccc(C(F)(F)F)cc3)nc2CN2CCN(c3ccc(OC)cc3)CC2)ccc1OCC(=O)O
active: Potency [1] 7.76 µM | Potency [2] 5.49 µM | Potency [3] 7.76 µM | Potency [12] 19.5 µM | Potency [5] 19.5 µM | Potency [6] 7.76 µM | Potency [7] 43.6 µM | Potency [8] 30.6 µM | Potency [9] 13.7 µM | Potency [10] 43.6 µM

On1ccccc1=S
active: Potency [1] 0.385 µM | Potency [2] 0.685 µM | Potency [7] 0.385 µM | Potency [8] 5.39 µM | Potency [9] 0.303 µM | Potency [10] 21.7 µM

CC1=C(C(=O)OC(C)C)C(c2cccc([N+](=O)[O-])c2)C(C(=O)OC2CN(C(c3ccccc3)c3ccccc3)C2)=C(N)N1 (stereo unspecified)
inactive: Potency [14]
active: Potency [1] 11.9 µM | Potency [15] 29.8 µM | Potency [3] 13.3 µM | Potency [12] 26.6 µM | Potency [7] 10.7 µM | Potency [8] 26.6 µM | Potency [9] 21.1 µM | Potency [10] 15.1 µM

CCCCCCCCCCCCCCCC[N+](C)(C)CCN(Cc1ccc(OC)cc1)c1ncccn1
active: Potency [1] 13.3 µM | Potency [3] 29.8 µM | Potency [12] 26.6 µM | Potency [4] 21.3 µM | Potency [6] 19 µM | Potency [7] 23.9 µM | Potency [8] 29.8 µM | Potency [9] 33.5 µM | Potency [10] 21.3 µM
inactive: Potency [11]

CCN1/C(=C/C=C/c2sc3ccccc3[n+]2CC)Sc2ccccc21
active: Potency [1] 14.6 µM | Potency [5] 4.61 µM | Potency [8] 11.6 µM | Potency [9] 2.31 µM
inactive: Potency [11] | Potency [7] | viability change, negative = cytotoxic [10] -11.9% [at 15.8 µM]

C/C(=C(/OCCOc1ccc(Cl)cc1)c1ccc(Cl)cc1Cl)n1ccnc1
inactive: Potency [13] | Potency [2] | Potency [3] | Potency [12] | Potency [16] | Potency [4] | Potency [6] | Potency [7] | Potency [8] | Potency [10] | Potency [17]

O=C(NOCC1CC1)c1ccc(F)c(F)c1Nc1ccc(I)cc1Cl
active: Potency [9] 9.44 µM
inactive: Potency [2] | Potency [3] | Potency [12] | Potency [16] | Potency [4] | Potency [7]

OCCCCCCCCCCCCBr
active: Potency [9] 62.1 µM
inactive: Potency [1] | Potency [13] | Potency [2] | Potency [3] | Potency [11] | Potency [12] | Potency [16] | Potency [4] | Potency [5] | Potency [6] | Potency [7] | Potency [10] | Potency [18]

CC(C)(C)NC(=O)[C@@H]1C[C@@H]2CCCC[C@@H]2CN1C[C@@H](O)[C@H](Cc1ccccc1)NC(=O)[C@H](CC(N)=O)NC(=O)c1ccc2ccccc2n1
inactive: Potency [13] | Potency [11]
active: Potency [1] 35.1 µM | Potency [2] 44.2 µM | Potency [3] 55.7 µM | Potency [5] 44.2 µM | Potency [7] 55.7 µM | Potency [9] 55.2 µM

Oc1ccc(Cl)cc1Sc1cc(Cl)ccc1O
54.8 µM (active) and inactive: Potency [10]
inactive: Potency [11] | Potency [16] | Potency [4] | Potency [7]
active: Potency [1] 19.5 µM and 26.6 µM | Potency [2] 24.5 µM | Potency [3] 34.6 µM and 29.8 µM | Potency [12] 48.9 µM | Potency [5] 21.8 µM and 23.7 µM | Potency [9] 19.3 µM and 13.3 µM

Cc1ccc(-n2nc(C(C)(C)C)cc2NC(=O)Nc2ccc(OCCN3CCOCC3)c3ccccc23)cc1
active: Potency [15] 16.8 µM
inactive: Potency [11] | Potency [5] | Potency [7] | Potency [8] | Potency [10] | Potency [18]

CC(=O)N1CCN(c2ccc(OC[C@H]3CO[C@](Cn4ccnc4)(c4ccc(Cl)cc4Cl)O3)cc2)CC1
active: Potency [1] 34.7 µM | Potency [2] 27.5 µM | Potency [15] 43.6 µM | Potency [12] 54.9 µM | Potency [5] 21.9 µM | Potency [6] 38.9 µM | Potency [7] 61.6 µM | Potency [9] 9.69 µM | Potency [10] 49 µM

Nc1cc(C(F)(F)F)ccc1S
inactive: Potency [3] | Potency [12] | Potency [16] | Potency [5] | Potency [6] | Potency [7] | Potency [10]
active: Potency [9] 26.6 µM

CN(C)c1ccc(SC#N)cc1
inactive: Potency [1] | Potency [2] | Potency [15] | Potency [12] | Potency [16] | Potency [5] | Potency [8] | Potency [10]
active: Potency [7] 17.4 µM

CC1(C)CCC(C)(C)c2cc(C(=O)Nc3ccc(C(=O)O)cc3)ccc21
inactive: Potency [1] | Potency [13] | Potency [14] | Potency [15] | Potency [12] | Potency [7] | Potency [10] | Potency [18]
active: Potency [11] 43.6 µM | Potency [9] 61.1 µM | Potency [17] 4.36 µM

Source: PubChem BioAssay (Tox21)
